# Bioassay records as filed in PubChem BioAssay.
# Pf growth 48h = inhibits P. falciparum growth in the first generation, 48 h; P. falciparum luciferase growth in erythrocytes, 48 h; Potency, µM (series often up to 28.7 µM), inactives show at the highest dose activity change, negative = inhibition, hits mostly inhibitors; 5.9% of 310,000 active; AID 504832; further: potency means the concentration at half of the fitted maximal effect; on the % scale 0 is the no-effect control and ±100 the full control effect
#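 Here the parasites carry a stable luciferase gene and grow inside erythrocytes in Albumax-based RPMI medium with compound for one erythrocytic cycle. Activity is scored as loss of luminescent signal.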
# SARS PLpro yeast = blocks SARS-CoV papain-like protease in a yeast assay | S. cerevisiae expressing SARS-CoV PLpro, growth rescue | Potency, µM (series often up to 32.9 µM), inactives show at the top dose activity, positive = growth rescue, usual class: activators | 0.19% of 330,000 active; calls by dose curve; further: potency means the concentration at half of the fitted maximal effect; 0% is about no effect; nearly all actives have a fitted effect of over 55% in size
# HCMV antiviral = human cytomegalovirus inhibition; HFF cells, HCMV-luciferase reporter, 72 h; stronger effect = lower value; activity change, negative = inhibition, % at 57.5 µM; 4.5% of 410,000 active; AID 1259415; in the data active means activity change below about -60%; inconclusive means no clear call, values can overlap the other calls; inactive means above about -39%; further: on the % scale 0 is the no-effect control and ±100 the full control effect
#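 Two compound doses tested in HFFs infected with HCMV-luciferase, MOI 1 PFU/cell, 72 h at 37C. Lysate luminescence read with OneGlo; data normalized against buffer-only and 10uM Salinomycin inhibitor controls.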
# Sm TGR inh = blocks Schistosoma mansoni thioredoxin glutathione reductase; purified TGR, DTNB reduction, TNB absorbance 405 nm; Potency, µM (titrated, usually from 114 µM), for inactives: at the top dose activity change, negative = inhibition, usual class: inhibitors; 3% of 360,000 active; AID 485364; further: potency means the concentration at half of the fitted maximal effect; on the % scale 0 is the no-effect control and ±100 the full control effect; nearly all actives have a fitted effect of over 60% in size
#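 TGR 20 nM + NADPH 100 uM (dispensed conc.), cpd preinc 15 min RT; start with NADPH (500 uM addition) then DTNB (15 mM addition). Kinetic TNB absorbance, 405 nm filter. Four-parameter Hill fit across titration.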
# HCV inhibitor = blocks hepatitis C virus. Huh7.5.1 HCVcc-Cre infection, luciferase reporter, 44 h. Potency, µM (titrated, usually from 41.8 µM), inactives show at the top dose activity change, negative = inhibition, usual class: inhibitors. 3.4% of 340,000 active. AID 651820; further: potency means the concentration at half of the fitted maximal effect; on the % scale 0 is the no-effect control and ±100 the full control effect
#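 Cells (1,000/well) were plated 4 h before compound, then infected with HCVcc-Cre virus (~0.5 moi). After 44 h further culture, infection was read as luciferase luminescence following a 15 min substrate incubation at room temperature.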
# Pf growth 96h = P. falciparum growth inhibition at 96 hours. AID 504834. Potency, µM (titrated, usually from 28.7 µM), inactives show at the highest dose activity change, negative = inhibition, hits mostly inhibitors. P. falciparum luciferase reporter growth, 96 h. 6.9% of 320,000 active; further: potency means the concentration at half of the fitted maximal effect; on the % scale 0 is the no-effect control and ±100 the full control effect
#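 Readout is luminescence from an integrated firefly luciferase in P. falciparum. Red cells, 2% hematocrit and 0.05% parasitemia final, were cultured with compound through two parasite generations (96 hours) at 37 C, 5% CO2.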
# * = called active by the depositor; ? = inconclusive; nt = not tested or not shown; [ ] = dose if it differs, or a comment. This is a sample that favours compounds with a hit; in the whole collection about 15% have one here. Unless noted, the call rests on the fitted dose curve; in most records, active means well fitted curve in the direction sought with a large enough effect; inconclusive means small, poorly fitted or top-dose-only effect, or another doubt; inactive means no such curve, though single readings can be large; an effect the other way counts as inactive or inconclusive.
SMILES,Pf growth 48h,SARS PLpro yeast,HCMV antiviral,Sm TGR inh,HCV inhibitor,Pf growth 96h
COc1ccc(CNC(=O)COC(=O)[C@H](Cc2c[nH]c3ccccc23)NC(=O)c2cccs2)cc1,11%,5%,-37,-14%,36%,40%
Cc1nc2cc(NC(=O)N3CCN(c4ccccn4)CC3)ccc2o1,-25%,nt,-29,5%,?,nt
O=C(O)CCCC(=O)Nc1cccc(C(F)(F)F)c1,11%,0%,28,-16%,5%,nt
Cc1ccc(S(=O)(=O)N2CCC(C(=O)OCC(=O)N3CC(C)CC(C)C3)CC2)cc1C (stereo unspecified),?,-4%,2,1%,?,5%
COCCNC(=S)Nc1ccc2nc(N3CCN(C)CC3)cc(C)c2c1,0%,17%,71,40µM*,-7%,-75%
O=C(Nc1ccc(C#Cc2ccccc2)cc1)C1CC1,-51%,-19%,-64*,-3%,?,0%
Cc1cc(C2=NNC(=NCCc3ccccc3)SC2)c(C)n1CC1CCCO1 (stereo unspecified),?,3%,-6,-31%,11µM*,?
O=C(c1ccccc1)C1OC1C(=O)c1ccccc1 (stereo unspecified),nt,nt,-11,nt,-24%,nt
CCOC(=O)CCSc1nc(N2CCOCC2)c2c(c1C#N)CC(C)(C)OC2,4.7µM*,2%,4,-11%,0%,36%
COc1cc(C)nc(NC(=S)N(C)C(=O)c2ccccc2)n1,?,0%,-4,10%,?,-25%
Cc1c(C)n(Cc2ccccc2)c2ccc(C(=O)NCCCN3CCOCC3)cc12,-19%,6%,-22,-12%,?,32%
Cc1cc(O)cc(O)c1/C=N/NC(=O)c1ccc2c(c1)OCCO2,nt,nt,-100*,nt,nt,nt
O=C(Nc1ccccc1)c1ccc(Br)o1,101%,-44%,-62*,4%,-12%,72%
CCOC(=O)C(CCc1ccccc1)NC(C)C(=O)N1Cc2cc(OC)c(OC)cc2CC1C(=O)O (stereo unspecified),?,nt,nt,nt,nt,12µM*
CCOC(=O)c1ccc(N2C(=O)c3n[nH]c(C)c3C2c2ccc(OC)cc2OC)cc1 (stereo unspecified),?,10%,22,-7%,4%,12µM*
CCCn1cnc2scc(-c3ccc(C)c(C)c3)c2c1=O,2%,-9%,-15,-25%,-21%,10µM*
COc1ccc(C2=NN(CN3C(=O)C(=O)c4ccccc43)C(c3ccc(Br)cc3)C2)cc1 (stereo unspecified),nt,3%,-20,-24%,10µM*,11%
CCc1cccc2c(C(=O)CN3C(=O)N(C)C4(CCCCC4)C3=O)c[nH]c12,?,4%,-21,-7%,7.1µM*,-22%
O=C(c1cc(C(=O)N2CCOCC2)c2nc3ccccc3n2c1)c1ccccc1O,?,0%,-38,-12%,3%,?
CC1CN(S(=O)(=O)c2cccc(C(=O)N(Cc3nnc(-c4ccccc4Cl)o3)C3CC3)c2)CC(C)O1 (stereo unspecified),?,-2%,-19,-1%,?,12µM*
COc1ccc(S(=O)(=O)NC(C)C(=O)N2CCCC2)cc1C (stereo unspecified),18%,1%,-28,-1%,7%,?
c1ccc(Cc2nnc3sc(-c4cccs4)nn23)cc1,?,-13%,-9,-2%,-28%,17%
CC(C)c1nnc(NC(=O)CSc2nc3ccccc3s2)s1,8%,4%,-73*,3%,11%,nt
O=C(NCCC(F)(F)F)C1=CN2CCN(Cc3cccc(Cl)c3)C(=O)N=C2O1,nt,nt,-1,nt,nt,nt
CCCn1c(C(O)c2ccc(OC)c(OC)c2)nc2ccccc21 (stereo unspecified),19%,12%,-69*,-2%,?,?
SMILES,Pf growth 48h,SARS PLpro yeast,HCMV antiviral,Sm TGR inh,HCV inhibitor,Pf growth 96h
CC(C)(O)C#Cc1ccc(CN2CCC(n3nccc3NC(=O)C3CC3)CC2)cc1,-8%,-2%,-22,0%,5%,?
COc1ccccc1N(CC(=O)NCCSc1ccccc1)S(=O)(=O)c1ccc(C)cc1,nt,nt,-22,3%,nt,nt
CC(=O)n1cc(CO)c2ccccc21,13%,1%,15,-14%,12%,1%
CCCc1ccc(C(=O)NNc2ccccc2F)cc1,66%,-2%,76,-3%,4%,47%
Cc1nn(-c2ccccc2)c2ncc(C(=O)c3cc(Cl)ccc3O)cc12,1.9µM*,-26%,-13,-6%,?,2.6µM*
CCOc1ccc(C(=O)NCc2nc(-c3ccc(Cl)cc3)no2)cc1OCC,nt,nt,27,7%,nt,nt
O=C(NCC1CCCO1)c1cccc(S(=O)(=O)N2CCCCC2)c1 (stereo unspecified),28%,-5%,-26,-2%,0%,79%
Cc1ccc(C(=O)Nc2ncc3c(n2)CC(c2ccco2)CC3=O)cc1 (stereo unspecified),55%,-16%,137,?,-5%,-6%
CCOC(=O)c1[nH]c(COC(=O)c2ccccc2NC(=O)c2ccco2)c(C(=O)OCC)c1C,12µM*,-3%,-3,1%,?,?
O=C(NCCCc1ccc(F)cc1)C1CCC(=O)N(CCCN2CCCC2=O)C1 (stereo unspecified),25%,3%,?,-7%,12%,64%
O=C(COC(=O)C12CC3CC(CC(Br)(C3)C1)C2)Nc1c(F)cccc1F,nt,-1%,-36,nt,2%,nt
C/C(=N\NC(=O)c1ccc(NS(=O)(=O)c2cccs2)cc1)c1ccncc1,31%[5.75 µM],-1%,10,-1%,32%,22%[5.75 µM]
Cc1cccc(C)c1NC(=O)CN(CC(=O)O)CC(=O)O,-3%,nt,-2,nt,nt,-4%
CN=c1scc(-c2c[nH]c3ccccc23)n1C,?,1%,35,-1%,23%,45%
Cc1ccc(O)c(C(=O)CC(=O)c2ccc(Cl)cc2)c1,?,-5%,?,-2%,22µM*,?
COc1ccc(C(=S)N2CCN(c3ccccc3C)CC2)cc1,?,11%,?,-1%,?,8.3µM*
O=C(Cc1ccc(S(=O)(=O)N2CCOCC2)s1)Nc1ccc(N2CCOCC2)cc1,171%,2%,11,1%,15%,258%
CN(C(=O)c1ccc(NC(=O)Cc2ccc(NC(=O)C3CCN(C(=O)C4CCCCC4)CC3)cc2)cc1)C1CCCC1,nt,nt,-33,nt,0%[8.37 µM],nt
CCCCNC(=S)Nc1cccc2cnccc12,8%,-1%,-30,?,10µM*,-11%
CN(C)CCC#CC(O)(c1ccccc1)c1ccccc1,12µM*,3%,-40,-13%,15%,?
COC(=O)C1=C(C)N(c2ccc(C)c(C)c2)/C(=C/c2ccco2)C1=O,6%,3%,nt,35µM*,?,0%
CCOc1cc2[nH]c(=O)n(CCCCCC(=O)NC3CCCC3)c(=O)c2cc1OCC,?,-1%,51,-23%,14%,10µM*
CCOc1ccc2ncc3c(-c4cccc(OC)c4)nn(-c4ccccc4)c3c2c1,nt,nt,-29,-8%,nt,nt
Cc1ccc(S(=O)(=O)N2CCN(C(=O)c3cc(S(=O)(=O)N(C)C)ccc3N3CCCC3)CC2)c(C)c1,2.9µM*,5%,-20,-15%,?,5.2µM*
